D2 ag-1 – human D2 receptor agonism in beta-arrestin assay. P14416. DiscoveRx PathHunter D2 beta-arrestin, luminescence, 90 min; 100% = 57 uM dopamine signal. activation, % (no concentration beside the values). actives 0.084% (n = 360,000). AID 624465; in the data active = activation above about 40%
Target sequence (P14416 whole entry, looked up): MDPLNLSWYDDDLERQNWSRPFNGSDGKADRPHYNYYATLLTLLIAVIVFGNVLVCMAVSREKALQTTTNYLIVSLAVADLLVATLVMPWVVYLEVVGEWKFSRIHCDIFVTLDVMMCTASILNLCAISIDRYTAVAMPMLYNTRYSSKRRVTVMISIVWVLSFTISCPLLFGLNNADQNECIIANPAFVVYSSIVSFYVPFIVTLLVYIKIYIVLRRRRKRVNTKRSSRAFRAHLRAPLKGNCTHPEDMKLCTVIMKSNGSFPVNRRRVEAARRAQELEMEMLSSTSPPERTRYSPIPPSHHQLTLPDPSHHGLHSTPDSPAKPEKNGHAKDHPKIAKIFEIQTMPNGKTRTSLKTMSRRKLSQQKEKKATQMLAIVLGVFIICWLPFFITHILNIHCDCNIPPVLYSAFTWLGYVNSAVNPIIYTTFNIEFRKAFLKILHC
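Agonist mode: compounds alone added to overnight-plated D2 PathHunter cells for 90 min at 37 C, with 57 uM final dopamine (EC100) defining full response. Beta-arrestin recruitment detected by chemiluminescent reagent, read after 1 h at ambient temperature.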
D2 ag-2 – activates the human D2 dopamine receptor; P14416; HEK293 T-REx D2 cells, calcium flux agonist mode; activation, % at 2 µM; actives 0.53% (n = 340,000);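 active = activation over 3 SD above normal in the single-dose calcium agonist read, cut at about 30% in these data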; also: 0% is about no effect
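Agonism scored from kinetic calcium signal (1 read/sec, 180 s) following compound pin transfer, after a 10 s baseline. Cells: HEK293 Trex line expressing inducible D2 receptor coupled to calcium, dye-loaded after overnight culture at 30 C.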
D2 antag – D2 dopamine receptor (human) antagonism; P14416; inhibition, % at 10 µM; actives 2% (n = 340,000); HEK293 TREx D2 cells, calcium flux, dopamine EC80; in the data active = inhibition above about 30%; inactive = below that, where a call was filed; also: 0% is about no effect
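Compounds are added to dye-loaded, induced HEK293 T-REx cells coupled to calcium release via D2; after a 3 min kinetic read an EC80 dopamine stimulus is given and fluorescence is recorded for 3 more min.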
D2 PAM-1 – potentiates the human D2 dopamine receptor allosterically. DiscoveRx D2 beta-arrestin cells, luminescence, 90 min; 100% = 57 uM dopamine signal. potentiation, % (concentration not given with the values). actives 0.23% (n = 360,000); in the data active = potentiation above about 50%
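PathHunter beta-arrestin assay in DiscoveRx D2 cells. Compounds were added with an EC20 of dopamine (50 nM final) for 90 min at 37 deg C. Luminescence was read 1 h after detection reagent, with 57 uM dopamine as the EC100 control.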
D2 PAM-2 – positively modulates the human D2 dopamine receptor allosterically; potentiation, % at 10 µM; actives 0.34% (n = 340,000); AID 485347; HEK293 T-REx D2, calcium flux, EC20 dopamine potentiation; P14416;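 active = potentiation over 3 SD above the plate norm, cut at about 30% in these data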; also: 0% is about no effect
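Calcium flux readout, no-wash dye, 1 read/s. Inducible HEK293 Trex D2 line, overnight 30 C. Compound alone 180 s (agonist flags), then EC20 dopamine, another 180 s to score potentiation.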
The depositor's hits bear a star; ? = inconclusive; · = no result shown. Shown are actives, neighbours in structure and some others; about 2.4% of the full set was active somewhere.

SMILES	D2 ag-1	D2 ag-2	D2 antag	D2 PAM-1	D2 PAM-2
O=C(COC(=O)/C=C/c1cccc(C(F)(F)F)c1)NCc1ccccc1	-3.9	1.4	33.0*	5.1	12.2
COc1ccc(-n2nnnc2C2CCN(S(=O)(=O)c3ccc(C)cc3)CC2)cc1	·	-0.4	·	·	-3.3
CC(C)NC(=O)CN(Cc1ccc2c(c1)OCO2)C(=O)CCC(=O)Nc1ccccn1	-1.1	0.3	43.2*	1.5	8.8
CCN1CCc2nc(N)oc2CC1	-0.9	0.4	-1.8	4.5	10.7
COC(=O)NCC(c1cccnc1)N1CCOCC1 (stereo unspecified)	-5.6	0.0	24.8	-10.3	-0.6
O=c1nc2ccccc2c2n1CC(CN1CCN(c3ccc(F)cc3)CC1)N2 (stereo unspecified)	-3.0	3.4	-12.9	-7.6	12.5
Cc1ccc(OCC(O)CN2CCN(Cc3ccc4c(c3)OCO4)CC2)cc1C (stereo unspecified)	-0.1	0.3	22.2	-22.0	-28.8
Cc1sc2nc(C3CC3)nc(SCC(=O)N3CCCc4ccccc43)c2c1C	·	-0.3	2.6	·	3.4
COC(=O)c1sc2cccc(F)c2c1S(=O)(=O)N1CCN(c2cccc(C)c2)C(C)C1 (stereo unspecified)	·	-0.2	·	·	-5.3
CC(C)CCNC(=O)c1ccc2c(c1)N(Cc1ccccc1F)C(=O)c1ccccc1S2(=O)=O	·	1.1	·	·	6.3
O=S(=O)(c1ccc(Cl)cc1)n1ccc2cccnc21	-0.9	0.3	19.0	-9.9	38.3*
CCN(CC1CCCN(CCc2cccc(F)c2)C1)C(=O)c1ccoc1C (stereo unspecified)	-3.2	·	·	-51.1	·
O=C1Cc2cc(S(=O)(=O)N3CCN(c4ccccc4)CC3)ccc2N1	-6.1	0.5	-13.7	-6.7	-2.1
COc1ccc(OC)c(CN2CCCCCC2)c1	-0.8	-1.2	-6.6	-14.7	-7.8
COC(=O)c1cc(CNC(=O)c2ccc(S(=O)(=O)N(C)c3ccccc3)cc2)ccc1OC	-0.8	0.3	74.1*	-11.2	-25.1
CCOC(=O)c1sc2nc(CSc3ccccc3)nc(N3CCC(C(N)=O)CC3)c2c1C	1.8	-0.1	-7.4	-1.6	12.3
COC(=O)c1cc2c(=O)c3ccccc3oc2nc1/C=C/N(C)C	6.5	39.8*	8.2	-1.1	12.8
CCn1nc(NC(=O)c2ccncc2)c2cc3cc(C)ccc3nc21	-2.8	-0.3	-2.9	-13.9	34.5*
Cc1ccc(/C=N/NC(=O)CSc2nnc(-c3ccccc3)n2-c2ccc(Cl)cc2)o1	14.4	-0.1	12.3	54.1*	8.2
CCn1c(CC(=O)Nc2ccccc2Cl)nnc1SCC(=O)NC1CCCC1	-5.3	0.4	34.2*	-8.5	-2.5
CCOc1cc(/C=N\Nc2nc(Nc3ccccc3)nc(N3CCOCC3)n2)ccc1OC(=O)c1ccco1	?	·	·	64.7*	·
CCc1nn(CC(=O)N2CCN(c3cccc(C)c3)C(C)C2)c(=O)c2cc3sccc3n12 (stereo unspecified)	·	-0.6	·	·	7.6
COc1ccc(OC)c(NC(=O)C(=O)NNC(=O)c2cccs2)c1	0.1	-0.4	38.1*	4.9	19.7
CCCCN(C)CCCNC(=O)c1ccc2c(c1)N(CC)C(=O)c1ccccc1S2=O (stereo unspecified)	-3.6	-0.6	69.8*	-18.9	-32.3
COc1ccc(CNC(=O)N2CCc3ccccc3C2)cc1	-3.6	-1.2	34.1*	-10.4	7.7
SMILES	D2 ag-1	D2 ag-2	D2 antag	D2 PAM-1	D2 PAM-2
CC1CCN(CCCn2c(=S)[nH]c3ccccc3c2=O)CC1	-2.6	-0.3	21.5	-42.4	-17.8
O=C(Cc1nc2ccccc2[nH]1)c1ccc([N+](=O)[O-])cc1	4.1	-0.5	0.5	-3.8	-5.0
Cc1c(Cl)cccc1N1C(=O)CC(N(O)c2ccccc2)C1=O (stereo unspecified)	5.8	1.5	-0.3	55.0*	7.4
CNCc1c(OCc2ccccc2)ccc2ccccc12	-2.9	0.4	79.2*	-10.4	-10.3
CCN(CC)CCNC(=O)c1ccc(NC(C)=O)cc1	-2.4	1.3	-3.6	2.4	-3.7
CO/N=C(/CS(=O)(=O)Cc1ccccc1Cl)c1ccc(Cl)cc1Cl	-4.9	1.8	43.1*	-15.9	-7.0
Cc1cc(C)n(CC(=O)c2ccc(Cl)cc2)n1	4.0	-0.2	12.3	1.9	39.0*
CCOc1cc2[nH]c(=O)n(CCCCC(=O)N3CCN(c4ccccc4OC)CC3)c(=O)c2cc1OCC	·	0.0	·	·	-10.8
COc1cccc(C(=O)O/N=C(\N)Cc2ccc(Cl)cc2)c1	?	0.3	0.1	125.2*	-3.4
COc1cccc2c1cc1c(=O)n(CC(=O)N3CCCCC3)nc(C)n12	·	5.0	·	·	0.7
COc1cccc(C(NC(C)=O)c2nc(-c3ccccc3C)cs2)c1 (stereo unspecified)	77.5*	·	·	-3.0	·
CCOc1ccccc1NC(=O)Nc1cc(S(=O)(=O)N(C)C)ccc1C	-4.3	·	·	-21.6	·
Cc1cccc2c3c([nH]c12)CCN(C)C3	-4.0	1.7	66.1*	-23.7	-28.1
Nc1nnc(SCC(=O)Nc2ccccc2C(F)(F)F)s1	·	-1.9	·	·	8.2
Cc1ccc(-c2c[n+](Cc3ccc(Cl)c(Cl)c3)c3n2CCC3)cc1	-3.3	0.9	30.4*	-40.0	-28.2
Cc1ccc(/C=N/NC(=O)CSc2nnc(-c3ccc(Cl)cc3)n2-c2ccc(Cl)cc2)o1	14.5	0.7	4.5	83.5*	-0.4
CCO[C@H]1OC(C(=O)N2CCCCCCC2)=C[C@@H](c2csc3ccccc23)[C@@H]1CCCO	-1.8	-0.2	5.5	-13.2	-2.7
COC(=O)/C(C#N)=C1/SC=C(C)N1c1ccccc1	-2.5	·	·	-16.9	34.4*
O=C(NC(=S)N1CCOCC1)C12CCC3CC(CC(C3)C1)C2	-3.6	-1.4	-16.2	-5.4	31.1*
COc1ccc(C(=O)O/N=C(\N)c2ccncc2)cc1OC	?	0.2	1.0	85.2*	-2.6
COc1ccc(CN2CCc3nc(N4CCN(c5ccc(F)cc5)CC4)ncc3C2)c(OC)c1OC	·	·	·	·	15.7
CN(C(=O)c1ccccc1C(=O)OCC(=O)c1ccccc1)c1ccccc1	2.0	·	·	2.0	·
Cc1nnc(SCC(=O)Nc2nc(-c3ccccc3)cs2)n1N	-1.3	0.3	-2.3	-0.1	7.4
COc1ccc(CCN=CC2=C(O)CC(C)(C)CC2=O)cc1	-1.9	-0.5	31.4*	9.3	2.8
OC(C#CCN1CCCC1)(c1ccccc1)c1cccnc1 (stereo unspecified)	-1.6	1.6	-1.4	-16.8	-10.3
CC(C)c1ccc(NC(=O)[C@H](NC(=O)[C@@H]2Cc3ccccc3CN2)c2ccccc2)cc1	-2.6	-0.5	32.7*	-19.0	-11.0
CN(C)/C=C1\Oc2ccc3ccccc3c2C1=O	2.5	-3.3	-4.6	-3.0	6.7
Cc1cccc(N2CCN(C(=O)Cn3c(C)c4cnn(-c5ccccc5)c(=O)c4c3C)CC2)c1C	·	0.8	·	·	-5.4
